Targets with a hit are over-represented here; the source holds about 7,900 in all. About 0.6% of all pairs of compound and target were hits. Unmarked numbers belong to inactive results.

UniProt O94925, sequence (O94925 whole entry, looked up): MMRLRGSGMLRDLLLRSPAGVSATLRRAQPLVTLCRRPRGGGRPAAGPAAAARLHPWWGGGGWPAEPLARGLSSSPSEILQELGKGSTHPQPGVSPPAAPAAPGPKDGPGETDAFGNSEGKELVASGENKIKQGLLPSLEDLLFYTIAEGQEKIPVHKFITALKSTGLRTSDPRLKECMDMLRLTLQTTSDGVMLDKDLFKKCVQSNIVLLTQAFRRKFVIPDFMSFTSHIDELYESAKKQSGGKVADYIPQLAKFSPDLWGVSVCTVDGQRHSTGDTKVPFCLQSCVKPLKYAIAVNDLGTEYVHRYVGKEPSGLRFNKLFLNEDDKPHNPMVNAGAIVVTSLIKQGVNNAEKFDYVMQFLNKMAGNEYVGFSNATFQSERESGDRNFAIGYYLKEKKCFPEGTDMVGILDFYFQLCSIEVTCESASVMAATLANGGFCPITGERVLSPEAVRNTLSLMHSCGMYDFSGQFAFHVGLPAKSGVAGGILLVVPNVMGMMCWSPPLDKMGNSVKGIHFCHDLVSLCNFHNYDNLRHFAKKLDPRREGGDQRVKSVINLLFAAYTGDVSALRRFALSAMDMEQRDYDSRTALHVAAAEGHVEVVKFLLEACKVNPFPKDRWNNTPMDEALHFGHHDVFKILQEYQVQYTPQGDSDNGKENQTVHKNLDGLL
UniProt P36969, sequence (P36969 whole entry, looked up): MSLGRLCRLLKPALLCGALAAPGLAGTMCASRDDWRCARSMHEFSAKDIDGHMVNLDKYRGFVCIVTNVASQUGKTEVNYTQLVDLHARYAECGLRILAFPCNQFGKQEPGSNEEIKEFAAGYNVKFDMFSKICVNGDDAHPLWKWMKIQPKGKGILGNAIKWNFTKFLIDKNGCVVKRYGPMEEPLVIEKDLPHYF
UniProt P00367, sequence (P00367 whole entry, looked up): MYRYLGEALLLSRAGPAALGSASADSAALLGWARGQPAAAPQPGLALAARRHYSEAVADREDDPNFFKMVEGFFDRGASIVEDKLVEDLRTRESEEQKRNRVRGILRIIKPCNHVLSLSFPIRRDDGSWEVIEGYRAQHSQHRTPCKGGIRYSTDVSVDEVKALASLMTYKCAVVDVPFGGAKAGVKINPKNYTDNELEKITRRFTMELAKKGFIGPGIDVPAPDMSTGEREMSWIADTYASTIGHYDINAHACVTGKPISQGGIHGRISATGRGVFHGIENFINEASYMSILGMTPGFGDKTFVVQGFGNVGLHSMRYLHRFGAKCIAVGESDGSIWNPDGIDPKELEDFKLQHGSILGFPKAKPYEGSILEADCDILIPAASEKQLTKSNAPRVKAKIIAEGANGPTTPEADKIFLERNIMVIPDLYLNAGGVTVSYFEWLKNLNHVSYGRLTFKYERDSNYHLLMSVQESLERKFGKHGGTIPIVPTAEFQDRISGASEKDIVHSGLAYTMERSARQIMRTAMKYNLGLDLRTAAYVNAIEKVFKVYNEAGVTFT
UniProt Q8N4A0, sequence (Q8N4A0 whole entry, looked up): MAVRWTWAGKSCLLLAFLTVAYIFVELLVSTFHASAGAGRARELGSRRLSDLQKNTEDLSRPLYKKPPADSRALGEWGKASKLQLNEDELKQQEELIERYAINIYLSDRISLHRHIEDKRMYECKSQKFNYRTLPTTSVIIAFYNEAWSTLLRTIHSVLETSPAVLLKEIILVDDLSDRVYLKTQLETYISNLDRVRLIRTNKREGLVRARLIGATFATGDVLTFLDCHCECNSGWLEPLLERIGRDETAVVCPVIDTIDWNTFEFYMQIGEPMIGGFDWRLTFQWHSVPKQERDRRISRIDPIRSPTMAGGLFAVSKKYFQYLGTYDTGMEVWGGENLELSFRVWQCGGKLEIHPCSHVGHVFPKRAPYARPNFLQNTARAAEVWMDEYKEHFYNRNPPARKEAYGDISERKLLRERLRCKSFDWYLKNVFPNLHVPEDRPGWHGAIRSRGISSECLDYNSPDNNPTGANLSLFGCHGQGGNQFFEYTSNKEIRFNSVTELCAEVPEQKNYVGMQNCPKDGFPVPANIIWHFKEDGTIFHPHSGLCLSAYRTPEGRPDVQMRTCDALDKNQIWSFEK
UniProt P51570, sequence (P51570 whole entry, looked up): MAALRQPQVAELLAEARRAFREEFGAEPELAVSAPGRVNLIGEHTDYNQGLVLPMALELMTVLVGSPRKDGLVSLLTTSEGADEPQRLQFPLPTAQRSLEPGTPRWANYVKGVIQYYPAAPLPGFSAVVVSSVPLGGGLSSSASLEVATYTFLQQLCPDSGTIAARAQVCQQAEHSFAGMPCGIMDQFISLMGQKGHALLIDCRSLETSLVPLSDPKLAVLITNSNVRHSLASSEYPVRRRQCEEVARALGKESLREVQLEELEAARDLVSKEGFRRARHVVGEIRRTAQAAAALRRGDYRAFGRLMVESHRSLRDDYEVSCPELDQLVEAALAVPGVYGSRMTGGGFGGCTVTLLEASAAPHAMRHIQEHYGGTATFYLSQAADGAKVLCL
UniProt P09211, sequence (P09211 whole entry, looked up): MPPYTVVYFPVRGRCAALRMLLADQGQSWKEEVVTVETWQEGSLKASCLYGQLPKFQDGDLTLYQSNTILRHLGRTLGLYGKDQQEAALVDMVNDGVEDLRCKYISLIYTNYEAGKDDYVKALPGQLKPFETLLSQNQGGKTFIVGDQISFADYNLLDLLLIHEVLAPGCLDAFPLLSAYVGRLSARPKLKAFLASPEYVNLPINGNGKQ
UniProt O43824, sequence (O43824 whole entry, looked up): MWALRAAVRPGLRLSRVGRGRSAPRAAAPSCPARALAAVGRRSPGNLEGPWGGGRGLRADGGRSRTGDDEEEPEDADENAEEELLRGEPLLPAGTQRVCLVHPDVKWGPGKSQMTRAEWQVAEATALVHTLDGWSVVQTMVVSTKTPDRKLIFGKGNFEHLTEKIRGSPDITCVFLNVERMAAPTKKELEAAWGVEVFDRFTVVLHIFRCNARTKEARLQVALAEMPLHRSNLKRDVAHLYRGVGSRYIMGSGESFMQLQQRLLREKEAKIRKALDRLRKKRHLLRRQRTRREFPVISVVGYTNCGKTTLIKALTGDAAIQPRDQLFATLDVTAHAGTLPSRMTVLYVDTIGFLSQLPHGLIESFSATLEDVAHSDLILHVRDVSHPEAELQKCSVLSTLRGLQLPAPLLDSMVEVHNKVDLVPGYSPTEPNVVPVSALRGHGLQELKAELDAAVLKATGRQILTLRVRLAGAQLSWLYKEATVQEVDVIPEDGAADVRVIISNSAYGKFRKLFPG
UniProt Q00688, sequence (Q00688 whole entry, looked up): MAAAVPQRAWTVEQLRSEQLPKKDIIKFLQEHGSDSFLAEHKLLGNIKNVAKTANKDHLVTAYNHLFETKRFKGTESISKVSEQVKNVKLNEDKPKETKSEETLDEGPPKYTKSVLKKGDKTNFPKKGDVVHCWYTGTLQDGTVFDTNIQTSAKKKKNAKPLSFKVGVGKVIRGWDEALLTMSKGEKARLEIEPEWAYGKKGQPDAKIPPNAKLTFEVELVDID
UniProt O00291, sequence (O00291 whole entry, looked up): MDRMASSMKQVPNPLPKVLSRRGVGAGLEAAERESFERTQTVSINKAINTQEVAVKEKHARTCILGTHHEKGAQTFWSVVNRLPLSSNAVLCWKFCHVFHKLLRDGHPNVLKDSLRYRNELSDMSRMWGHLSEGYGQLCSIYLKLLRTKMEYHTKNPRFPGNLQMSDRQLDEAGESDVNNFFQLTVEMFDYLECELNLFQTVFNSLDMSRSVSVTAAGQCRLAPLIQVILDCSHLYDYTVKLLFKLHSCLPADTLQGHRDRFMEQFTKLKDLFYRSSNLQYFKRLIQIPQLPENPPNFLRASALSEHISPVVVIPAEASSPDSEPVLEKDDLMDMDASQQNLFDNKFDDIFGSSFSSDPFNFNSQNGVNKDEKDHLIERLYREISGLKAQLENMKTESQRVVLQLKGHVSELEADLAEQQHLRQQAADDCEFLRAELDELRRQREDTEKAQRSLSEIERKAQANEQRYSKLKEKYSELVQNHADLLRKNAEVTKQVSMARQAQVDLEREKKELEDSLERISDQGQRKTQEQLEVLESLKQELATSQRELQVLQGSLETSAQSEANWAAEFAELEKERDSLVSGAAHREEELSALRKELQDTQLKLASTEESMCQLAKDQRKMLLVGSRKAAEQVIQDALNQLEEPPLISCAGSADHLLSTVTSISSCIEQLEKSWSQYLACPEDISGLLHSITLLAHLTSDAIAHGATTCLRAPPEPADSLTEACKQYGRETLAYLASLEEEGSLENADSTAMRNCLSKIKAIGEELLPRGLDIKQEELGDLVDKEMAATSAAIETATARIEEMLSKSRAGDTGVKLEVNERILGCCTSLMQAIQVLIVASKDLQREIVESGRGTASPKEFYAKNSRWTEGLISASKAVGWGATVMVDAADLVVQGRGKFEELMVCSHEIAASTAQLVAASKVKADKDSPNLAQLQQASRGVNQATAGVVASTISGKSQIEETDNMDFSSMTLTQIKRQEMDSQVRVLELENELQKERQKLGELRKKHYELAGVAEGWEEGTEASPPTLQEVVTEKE
UniProt Q96JB3, sequence (Q96JB3 whole entry, looked up): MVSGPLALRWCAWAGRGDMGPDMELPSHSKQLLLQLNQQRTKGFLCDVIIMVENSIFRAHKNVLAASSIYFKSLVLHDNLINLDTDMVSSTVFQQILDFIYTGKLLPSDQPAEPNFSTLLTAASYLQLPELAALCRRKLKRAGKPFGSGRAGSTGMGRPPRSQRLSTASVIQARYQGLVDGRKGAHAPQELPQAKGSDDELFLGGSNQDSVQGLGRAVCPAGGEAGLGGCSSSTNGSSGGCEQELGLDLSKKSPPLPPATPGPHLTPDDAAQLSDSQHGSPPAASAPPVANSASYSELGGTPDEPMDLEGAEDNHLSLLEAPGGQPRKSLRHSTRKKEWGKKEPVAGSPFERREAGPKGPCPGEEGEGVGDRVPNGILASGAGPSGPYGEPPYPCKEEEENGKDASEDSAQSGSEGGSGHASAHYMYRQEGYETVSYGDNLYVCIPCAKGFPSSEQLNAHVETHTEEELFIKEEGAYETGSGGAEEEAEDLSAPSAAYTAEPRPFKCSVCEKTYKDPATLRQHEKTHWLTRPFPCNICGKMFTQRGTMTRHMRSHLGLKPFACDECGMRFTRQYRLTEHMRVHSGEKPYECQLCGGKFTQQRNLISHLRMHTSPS

Compound in the experiment: c1ccc([C@@H]2C[C@H]2NC2CCNCC2)cc1
As to the kind of experiment: log2 fold change, soluble protein after heating vs DMSO (PISA); higher = thermal stabilisation; K562 cells, 10 uM, 30 min; active = over 0.2 and 3.5 SD of the protein, either way, in both replicates (recomputed). In short, it runs like this:
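For each measurement, 10 μM compound was applied for 30 min to K562 cells at 2×10^6 cells/mL. Aliquots were heated for 3 min across 48°C-58°C, pooled, and extracted in PBS with 0.5% NP-40 at 4°C; the supernatant after 21,000xg for 90 min was soluble protein. This was quantified by TMTpro 16plex LC-MS/MS with channel sums equalised, and thermal stability was reported relative to control samples from duplicates, on a log2 fold-change scale.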
For GLUL (UniProt P15104), the log2 fold change was 0.02.
Consider HIP1 (UniProt O00291), for which the log2 fold change is 0.045.
On to GLS (UniProt O94925), for which the log2 fold change is 0.082.
The value for HIC2 (UniProt Q96JB3) was 0.078.
Consider GNPAT (UniProt O15228), for which the log2 fold change is -0.036.
For GTF2H3 (UniProt Q13889), the log2 fold change is 0.017.
For FKBP3 (UniProt Q00688), the log2 fold change was -0.016.
With GLA (UniProt P06280) the figure was 0.017; with HNRNPH1 (UniProt P31943), -0.017.
The value for HNRNPUL1 (UniProt Q9BUJ2) was 0.058; that for GMEB1 (UniProt Q9Y692) was 0.022.
Turning to GALK1 isoform 2 (UniProt P51570), the log2 fold change is -0.007.
The value for GNS (UniProt P15586) was 0.027; that for GTF3C4 (UniProt Q9UKN8) was 0.025.
FECH isoform 2 (UniProt P22830): the log2 fold change is -0.08.
Regarding GLUD1 (UniProt P00367), the log2 fold change is -0.03.
Regarding GALNT4 (UniProt Q8N4A0), the log2 fold change is -0.002.
With GNL1 (UniProt P36915) the figure was -0.038; with FBXO3 (UniProt Q9UK99), 0.127; with IFRD1 (UniProt O00458), 0.004.
The value for GTPBP6 (UniProt O43824) was -0.034; that for GPX4 (UniProt P36969) was 0.028; that for GSTP1 (UniProt P09211) was -0.016.

Values taken from the supplement of paper PMC10849652.
